The structures appear in SMILES notation. The panel holds about 83,000 compounds, 20% with a hit somewhere; the sample as a whole holds those more often.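 For each line, cells grew in 96-well plates with the test compound present at a single concentration for 48 hours.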 Calls of active or inactive are those of the source. The calls were made as follows: active = growth percent below 10; inactive = the rest.

In this experiment the test system is DU-145 prostate. The experiment is described as follows: NCI-60 one-dose screen, 48 h (100 = growth as untreated, 0 = no growth, -100 = all killed). Particulars: 10 µM unless noted.
As to `N#C/C(=C\c1ccc(-c2ccc(Cl)c(Cl)c2)o1)c1nc(-c2ccco2)cs1`, the growth is 114% (inactive).
Turning to `CC(C)C1=C[C@@]23CC[C@@H]4[C@](C)(CCC[C@@]4(C)C(=O)N4CCCNCC4)[C@H]2C[C@@H]1[C@H]1C(=O)CCC(=O)[C@H]13`, the growth was 114% (inactive).
With `COc1ccc(CCNc2nc(SC)nc(-c3cccc([N+](=O)[O-])c3)c2C#N)cc1OC`, the growth is 91.7% (inactive).
For the compound `Cc1cc(NS(=O)(=O)c2ccc(-c3cnc(C4CC4)o3)cc2)ccc1Cl`, the growth was 14.3% (inactive).
Regarding `COc1ccc(-c2cc(C(=O)N=Nc3c(O)[nH]c4ccc(Br)cc34)no2)cc1`, the growth was 105% (inactive).
On to `CCCOc1cc2ccccc2cc1C(=O)Nc1nc(NC)c2c(ccc3nccc32)[nH]1`, for which the growth was -82.8% (active).
For the compound `CCCCN(CCCC)CCCn1c(-c2ccccc2)ccc1-c1ccccc1`, the growth was 68.3% (inactive).
The figure for `Cc1nc2ccccc2n1C(=O)C[C@@H]1NC(=S)NC1=O` is 109% (inactive); for `N#CCCN=Nc1c(O)[nH]c2ccc([N+](=O)[O-])cc12` it is 111% (inactive); for `Cc1cc(N2CCOCC2)nc(NCc2cc(Nc3ccnc4cc(Cl)ccc34)ccc2F)n1` it is -57.6% (active).
The figure for `Nc1n[nH]c2ccc([C@@H]3Nc4cc5c(cc4[C@H]4C6CCC(C6)[C@@H]34)C(=O)NC5)cc12` (stereo partly drawn) is -17.9% (active); for `c1ccc(-c2c(-c3ccccc3)[n+](Cc3ccc4ccccc4c3)c(-c3ccc(-c4nc5ccccc5s4)cc3)n2Cc2ccc3ccccc3c2)cc1` it is -95.4% (active).
Consider `C=CC(=O)Nc1cccc(-c2nc(SC)nc(NCc3ccccc3)c2C#N)c1`, for which the growth is 60.8% (inactive).
The figure for `CCCOc1ccc2nc(NC(=O)OC)[nH]c2c1` is 0.47% (active); for `COc1cccc(/C=C2\Oc3cc(OCCN4CCCC4)ccc3C2=O)c1` it is 98.5% (inactive); for `COc1ccc(/C=C2\Oc3cc(OCCCCN4CCCC4)ccc3C2=O)cc1` it is 95% (inactive).
Consider `COc1cccc(-c2nn(C(C)(C)C)cc2-c2ccnc(NCCCNS(=O)(=O)c3cccc4ccccc34)c2)c1`, for which the growth was 107% (inactive).
Take `COc1cccc(-c2nc3sccn3c2-c2ccnc(NCCCNS(=O)(=O)c3c(Cl)cccc3Cl)c2)c1`: the growth was 66.1% (inactive).
For the compound `O=C1c2cc3c(cc2-c2c1c1cc(F)c(F)cc1c(=O)n2CCCn1ccnc1)OCO3`, the growth is 9.97% (active).
The figure for `O=C(/C=C/c1cccc(Cl)c1)c1ccc(O)c(CN2CCN(c3cc4c(cc3F)c(=O)c(C(=O)O)cn4C3CC3)CC2)c1` is 34.6% (inactive); for `CCCn1c(=O)[nH]c(N)c([C@H]2c3ccccc3Oc3[nH]c(=O)n(CCC)c(=O)c32)c1=O` it is 75.1% (inactive); for `N#CCCN=Nc1c(O)[nH]c2ccc(F)cc12` it is 106% (inactive).
The figure for `COc1ccc(-c2n[nH]nc2-c2csc3ccccc23)cc1OC` is 41.5% (inactive); for `COc1cc(/C=C/c2cc(O)c3cc(C(C)=O)c(=O)oc3c2)cc2c1O[C@]1(C)CC[C@@H](O)C(C)(C)[C@H]1C2` it is 53.4% (inactive).
With `O=C(N=Nc1c(O)[nH]c2ccc(Br)cc12)c1cc(-c2ccccc2)on1`, the growth was 110% (inactive).
The figure for `CSc1nc(NCc2ccccc2)c(C#N)c(-c2cccc([N+](=O)[O-])c2)n1` is 103% (inactive); for `O=S(=O)(Nc1ccc(Cl)c(F)c1)c1ccc(-c2cnc(C3CC3)o2)cc1` it is 16.6% (inactive); for `CC1(C)CC[C@]2(C(=O)Nc3ccccn3)CC[C@]3(C)C(=CC[C@@H]4[C@@]5(C)C/C(=C/c6cccnc6)C(=O)C(C)(C)[C@@H]5CC[C@]43C)[C@H]2C1` it is 53.2% (inactive).
As to `O=S(=O)(Nc1ccc(Br)c(Cl)c1)c1ccc(-c2cnc(C3CC3)o2)cc1`, the growth is 9.63% (active).
The figure for `C=C(C)[C@@H]1CC[C@]2(C(N)=O)CC[C@]3(C)[C@H](CC[C@@H]4[C@@]5(C)C/C(=C/c6ccco6)C(=O)C(C)(C)[C@@H]5CC[C@]43C)[C@@H]12` is 92.6% (inactive).
Take `Cc1nc2c3c(-c4ccccc4)c(-c4ccccc4)oc3ncn2n1`: the growth was 104% (inactive).
On to `COc1cccc(-c2nn(C(C)(C)C)cc2-c2ccnc(NCCCNS(=O)(=O)c3ccc(C)cc3)c2)c1`, for which the growth is 107% (inactive).
Take `COc1ccc(-c2nc3ccc(-c4nc5ccc(N6CCN(c7ccc(F)cc7)CC6)cc5[nH]4)cc3[nH]2)cc1OC`: the growth was 80.3% (inactive).
Regarding `O=C1NC(=S)NC(=O)C1CC(=O)n1c(-c2ccccc2)nc2ccccc21`, the growth was 113% (inactive).
The figure for `CSc1nc(NCCN2CCOCC2)c(C#N)c(-c2cccc([N+](=O)[O-])c2)n1` is 106% (inactive).
The figure for `N#Cc1c(-c2ccc(Cl)cc2)nc(N=Nc2c(O)[nH]c3ccc(Cl)cc23)nc1N1CCOCC1` is 103% (inactive).
For the compound `Cc1ccc(NS(=O)(=O)c2ccc(-c3cnc(C4CC4)o3)cc2)cc1C`, the growth was 14.4% (inactive).
As to `Oc1ccccc1-c1nnc(CNc2ccc(Cl)cc2)o1`, the growth was 35.5% (inactive).

Source of the values: PubChem BioAssay (NCI).
